Compound activity deposited in PubChem by Broad Institute.
The entries come from a sample that favours hits as a whole.
PD-1 reversal: activators reversing PD-1 mediated T-cell inhibition; primary human CD4 T cells, PD-L1 beads, CellTiter-Glo 96 h; activation, % (concentration not given with the values); 29,000 tested, under 10 active; call rule not given here;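 further: 0% = median vehicle wells and 100% = positive control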
NOMO-1 viab: STK33 inhibitor candidate reducing NOMO-1 cell viability; NOMO-1 AML viability, CellTiter-Glo luminescence, 72 h; actives 7.5% (n = 37,000); AID 2330; inhibition, % (no concentration beside the values); in the data active means inhibition above about 80%; inconclusive means no clear call, values can overlap the other calls
U2OS ROS induce: raises reactive oxygen species in U2OS cancer cells. actives 2% (n = 46,000). ROS induction (% of piperlongumine), % at 10 µM. AID 624156. U2OS ROS induction, H2DCF-DA fluorescence; in the data active means ROS induction above about 79%, passing the limit was not always enough; inconclusive means no clear call, values can overlap the other calls;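 further: 0% = DMSO vehicle median and 100% = reference compound median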
* = called active by the depositor; ? = inconclusive; nt = no result shown.

SMILES | PD-1 reversal | NOMO-1 viab | U2OS ROS induce
C[C@@H]1CN([C@H](C)CO)C(=O)Cc2cc(NC(=O)Nc3ccc(C(F)(F)F)cc3)ccc2O[C@H]1CN(C)C(=O)NC1CCCCC1 | nt | 14 | 14
CC(=O)N1CC(C)Sc2cc(S(=O)(=O)Nc3cccc(Cl)c3)ccc21 (centres undefined) | nt | nt | -3
NC(=O)C1CCN(C(=O)c2n[nH]c(=O)c3ccccc23)CC1 | nt | nt | -18
Cc1cc(OCC(=O)Nc2ccccc2C(=O)O)cc(C)c1Cl | nt | -9 | nt
C[C@@H]1CN([C@@H](C)CO)C(=O)Cc2cc(NC(=O)c3ccncc3)ccc2O[C@@H]1CN(C)Cc1ccc(Oc2ccccc2)cc1 | -4 | 55 | 5
COc1ccc(SC(=O)c2cc(C)n(Cc3c(Cl)cccc3Cl)n2)cc1 | 0 | 0 | 21
C[C@@H]1CN([C@@H](C)CO)C(=O)Cc2cc(NS(=O)(=O)c3ccc(Cl)cc3)ccc2O[C@@H]1CN(C)CC1CC1 | nt | 8 | -7
C[C@@H]1CN([C@@H](C)CO)C(=O)c2cc(NC(=O)CCCCCC(=O)Nc3ccccc3N)ccc2O[C@@H]1CN(C)Cc1ccc(-c2ccccc2)cc1 | 2 | 46 | 1
Cc1noc(C)c1C(=O)N1CCc2sccc2C1c1ccc(C(F)(F)F)cc1 (centres undefined) | nt | nt | -3
N#CC(C(=O)c1ccccc1Cl)=C1SCCCS1 | -1 | 114* | 63
CCc1cccc(NC(=O)C2c3ccccc3Oc3ccccc32)c1 | nt | nt | -16
C[C@H]1CN([C@@H](C)CO)C(=O)Cc2cc(NC(=O)Nc3ccc(C(F)(F)F)cc3)ccc2O[C@@H]1CN(C)Cc1ccc(C(F)(F)F)cc1 | -2 | 126* | -3
O=C(O)c1ccc(-c2nnc(-c3ccccc3Cl)o2)cc1 | nt | nt | 9
CC(=O)[C@H]1CCC2[C@@H]3CCC4=CC(=O)CC[C@]4(C)C3CC[C@@]21C (some centres undefined) | -4 | 61 | 14
C[C@@H]1CN([C@@H](C)CO)C(=O)c2cccc(NC(=O)Nc3ccc(F)cc3)c2O[C@@H]1CN(C)C(=O)Nc1cccc2ccccc12 | -4 | 96* | 25
Cc1noc(C)c1NC(=O)Nc1ccc2c(c1)CC(=O)N([C@@H](C)CO)C[C@H](C)[C@H](CN(C)Cc1ccc(C(=O)Nc3ccccc3N)cc1)O2 | 0 | 88* | -5
Cc1ccc(C)c(C(Nc2ccccn2)c2cc(Cl)c3cccnc3c2O)c1 (centres undefined) | -10 | 113* | 1
Cc1cccc(N=Cc2c(Nc3cccc(C)c3)nc3ccccn3c2=O)c1 | 0 | 27 | 37
C[C@H](CO)N1C[C@H](C)[C@@H](CN(C)C(=O)Nc2ccc(C(F)(F)F)cc2)Oc2ccc(NC(=O)Nc3ccccc3)cc2C1=O | nt | 2 | 2
Cc1cc(C(F)(F)F)nc2sc(C(=O)Nc3ccc(C(N)=O)cc3)c(N)c12 | nt | nt | 34
C[C@@H]1CN([C@H](C)CO)C(=O)Cc2cc(NC(=O)Nc3ccccc3)ccc2O[C@H]1CN(C)Cc1ccc(C(F)(F)F)cc1 | 2 | 118* | 15
Cc1ccc(NC(=O)c2ccc(CSc3ncnc4nc[nH]c34)cc2)cc1 | 0 | -1 | 26
Cc1sc(NC(=O)c2cc(-c3cccnc3)nc3ccccc23)c(C(=O)NC2CCCCC2)c1C | nt | 98* | nt
CC1=CCC2C(=O)N(c3ccc(C(=O)Nc4ccccc4)cc3)C(=O)C2C1 (centres undefined) | nt | nt | -6
CCOc1ccccc1NC(=O)C(C)Oc1ccc(OC)cc1 (centres undefined) | -3 | 105* | 2
c1csc(-c2nnc(CSc3cccc4cccnc34)o2)c1 | -6 | 112* | -7
C[C@@H]1CN([C@H](C)CO)C(=O)Cc2cc(NC(=O)Nc3ccc(C(F)(F)F)cc3)ccc2O[C@@H]1CN(C)Cc1ccc(C(=O)O)cc1 | 0 | 16 | 11
O=c1cc(CSc2nc3ccccc3s2)c2ccccc2[nH]1 | nt | nt | 2
O=c1oc(-c2cccnc2)nc2sc3c(c12)CCCCC3 | 0 | 21 | -7
